HIF-2a inh: HIF-2a reporter inhibitors, primary screen, luminescence, 786-0 RCC cells | inhibition, % at 18.8 µM | 360,000 tested, 0.72% active | 786-0 RCC cells HIF-2a reporter, luciferase luminescence, overnight;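 active = inhibition of the luminescence signal of 40% or more relative to plate controls, in a single-dose primary screen at 18.75 µM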
TWEAK-Fn14 inh: inhibitors of TWEAK-Fn14 signaling, primary screen, luciferase reporter cells, uHTS; TWEAK-stimulated Fn14 reporter cells, luciferase luminescence, 8 h; inhibition, % at 10 µM; 360,000 tested, 2% active; AID 1159606, 2016; in the data active = inhibition above about 50%
Peg3 prom inh: Peg3 promoter-driven luciferase inhibitors, primary screen, cell-based, HeLa, luciferase luminescence | HeLa PEG-Prom luciferase reporter, overnight | inhibition, % at 20 µM | 360,000 tested, 1.7% active | AID 588405, 2011;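 active = inhibition of at least 50% at 20 µM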
TROY signal inh: inhibitors of TROY-driven NF-kB signaling, primary screen, Q293 LMP1-TROYcd cells, NF-kB luciferase, uHTS | 360,000 tested, 0.98% active | Q293 LMP1-TROYcd NF-kB luciferase reporter, 4 h | inhibition, % at 10 µM | AID 1347056, 2019;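 active = compounds whose plate-normalised and pattern-corrected inhibition of the luciferase reporter signal at the single screening dose is 50% or more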
EBV LMP1 NFkB: EBV LMP1-driven NF-kappaB luciferase reporter inhibitors, primary screen, cell-based, luminescence, single point; LMP1-induced NF-kappaB luciferase reporter cells; inhibition, % at 12.5 µM; 350,000 tested, 0.69% active; AID 504558, 2011; in the data active = inhibition above about 41%;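 also: 0% = neutral control wells and 100% = reference inhibitor control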
MITF TRPM1 inh: inhibitors of MITF-dependent TRPM1 promoter reporter, primary screen, cell-based, SK-MEL-5, single point, luciferase; SK-MEL-5 TRPM1 promoter luciferase, 24 h; inhibition, % at 12.5 µM; 330,000 tested, 0.83% active;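 active = mean inhibition across replicates of 60% or more, whatever share of single replicates reaches that level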
* hit, by the source's call; ? = inconclusive; nt = not tested or not shown. Sampled rows, rich in hits. Any-hit rate of the full collection: about 4%.

SMILES	HIF-2a inh	TWEAK-Fn14 inh	Peg3 prom inh	TROY signal inh	EBV LMP1 NFkB	MITF TRPM1 inh
O=C(/C=C/c1cccs1)NNC(=O)c1ccccc1	-150	-15	-75	-51	-6	-15
O=S1(=O)CC(N2CCC(Cc3ccccc3)CC2)CN1C1CCCCC1 (stereo not drawn)	9	-4	32	-17	nt	nt
Cc1cnc(C=NNC(N)=S)c2cccc(N)c12	-12	38	32	12	12	66*
O=C(Cc1ccc(Cl)cc1)c1c[nH]c(C(=O)NCc2cccnc2)c1	21	43	102*	12	-8	9
CC(C)(C)c1cc(/C=N/NC(=O)C[n+]2ccccc2)cc(C(C)(C)C)c1O	20	5	11	14	-1	-7
COc1ccccc1-c1cnc(C(O)c2ccc(C)cc2)[nH]1 (stereo not drawn)	-148	2	-109	42	nt	nt
CN(Cc1ccccc1)CC(O)COc1ccc(CNCc2ccc(Cl)s2)cc1 (stereo not drawn)	24	-6	54*	-8	-8	24
CC(=O)c1ccc(N2CCC(c3cc(-c4ccc(Cl)cc4Cl)n[nH]3)CC2)c([N+](=O)[O-])c1	-3	88*	21	49	8	8
Cn1c(=O)c2ncn(CC(=O)O)c2n(C)c1=O	6	-9	6	52*	?	8
O=C1C(=O)N(CCN2CCOCC2)C(c2ccccn2)/C1=C(/O)c1ccccc1 (stereo not drawn)	2	63*	-17	1	4	4
CCN(CC)C(=O)[C@H]1C[C@H](CC(=O)NCCCN(C)C)C(=O)N2CCc3c([nH]c4cc(-c5ccco5)ccc34)[C@]12C	-32	17	22	-5	-1	-9
COC(=O)c1sc(NC(=S)NC(=O)c2ccccc2)nc1C	-229	7	-258	52*	-33	-4
Cc1[nH][nH]c(=O)c1C(c1c(C)[nH][nH]c1=O)c1cn(Cc2ccccc2Cl)c2ccccc12	14	29	56*	16	-8	28
CC(C)=CC(=O)N1CC[C@@H](N2CCN(c3ccccc3F)CC2)[C@H](O)C1	21	1	-6	-1	-25	0
c1ccc(COc2ccccc2CNC2CCCC2)cc1	4	-3	-8	9	0	-3
O=C(N/N=C/c1c[nH]c2ccccc12)c1cc(-c2ccc(-c3ccccc3)cc2)n[nH]1	-55	67*	3	9	3	0
N#Cc1ccc(-c2csc(NNC(=O)c3ccc(Br)cc3)n2)cc1	8	-8	28	1	55*	-11
COc1ccc(Cl)cc1NC(=O)c1cnc2n(c1=O)CCS2	-54	53*	-2	48	-24	-14
NS(=O)(=O)c1ccc(CNC(=O)CNC(=O)c2ccc(Br)o2)cc1	12	24	1	3	1	3
O=c1[nH]c2cc(Cl)c(Br)cc2o1	2	-18	4	8	68*	-4
C=CCn1c(SCC(=O)c2ccc(CNC(C)=O)o2)nc2ccccc2c1=O	18	9	4	1	82*	7
N#Cc1cc2c(nc1SCC(=O)N1CCCCC1)CCCCC2	-69	41	-89	56*	-7	-20
O=C1C=CC(=O)c2c(O)c(CO)c(CO)c(O)c21	-6	49	-8	3	-1	103*
O=C1/C(=C/c2ccncc2)SC(=S)N1C1CCS(=O)(=O)C1 (stereo not drawn)	41*	46	41	0	10	9
Oc1cccc(-c2nc3c4c(ncn3n2)-c2ccccc2CC42CCCC2)c1	26	71*	54*	41	15	20
SMILES	HIF-2a inh	TWEAK-Fn14 inh	Peg3 prom inh	TROY signal inh	EBV LMP1 NFkB	MITF TRPM1 inh
COc1cc(N=Nc2cccc(S(N)(=O)=O)c2)c2ccccc2c1N	-34	34	-75	30	-22	74*
O=c1[nH]c(=O)n(Cc2ccccc2)c2nc(-c3ccc(Oc4ccc(F)cc4)c([N+](=O)[O-])c3)n(CCO)c12	21	30	63*	14	-2	0
COc1ccc(-c2nc3c4c(ncn3n2)-c2ccccc2CC42CCCC2)cc1	19	18	-18	2	2	8
CCOC(=O)C(=O)N(C)c1c(CC)nc2c(OCc3cc(Cl)cc(Cl)c3)cccn12	7	15	28	-4	nt	nt
CC1Oc2ccccc2C=C1/C=N/NC(=O)[C@@H](C)NC(=O)OC(C)(C)C (stereo partly drawn)	13	26	17	66*	-33	8
CN1CCN(c2ccc(CNC(=O)C3(C)Cc4c(-c5ccc6c(c5)OCO6)ccnc4O3)cc2)CC1 (stereo not drawn)	-4	0	8	1	nt	nt
CN1CCN(C(=O)C2=C[C@H](C3CC3)C[C@H](OCc3ccc(CO)cc3)O2)CC1	-6	7	1	1	-10	-15
O=C(Cn1cnc2c(NC(=O)OCc3ccccc3)ncnc21)NCc1ccccn1	0	-11	-10	-2	2	-2
N=NC(=O)c1ccccc1Nc1c(O)[nH]c2ccccc12	-108	53*	-141	6	2	-4
COCCNc1nc(Oc2cccc(F)c2)c2sccc2n1	8	13	7	-5	nt	nt
CCOc1cc2[nH]c(=S)n(Cc3ccc(C(=O)NCCCN4CCOCC4)cc3)c(=O)c2cc1OCC	14	-15	-12	-1	-5	31
COc1ccc(-c2csc3nc(-c4cccnc4)nc(Cl)c23)cc1OC	26	53*	9	36	7	18
Cc1cc(N2CCN(C)CC2)nc2ccc(NC(=S)N3CCCCCC3)cc12	-22	-26	-22	28	0	-26
O=C(Nc1ccc2c(c1)OCO2)NC1(C(F)(F)F)Oc2ccccc2O1	-32	-26	-51	-2	-8	-7
c1csc(-c2ccc3ccccc3n2)c1	-242	-16	-287	-46	-26	-61
COc1ccc(NC(=O)c2oc3ccccc3c2NC(=O)c2ccco2)c(OC)c1	-32	46	-28	-9	16	-13
CCc1nnc(NC(=O)CCC(=O)N2CCN(C3c4ccccc4-c4ccccc43)CC2)s1	-30	70*	-15	78*	-6	8
COc1ccc(S(=O)(=O)NCC(c2cccnc2)N2CCN(c3ccc(F)cc3)CC2)cc1C (stereo not drawn)	2	6	13	-3	82*	16
O=c1[nH]c(CSc2nc3ccccc3s2)nc2ccccc12	-187	12	-139	-6	0	-29
CN=c1scc(C)n1/N=C/c1ccc(O)c(O)c1O	11	21	-31	-48	4	6
COc1cc(-c2cc(C(=O)Nc3cc(S(=O)(=O)N4CCOCC4)ccc3O)c3ccccc3n2)cc(OC)c1OC	14	10	27	2	4	4
